# Measured values from PubChem BioAssay (NCI).
# The panel holds about 83,000 compounds, 20% with a hit somewhere; the sample as a whole holds those more often.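 48-hour exposure, single concentration, 96-well plates; percent growth endpoint where 0 means no net growth. Active: below 10.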 Values without a mark were called inactive. Calls of active or inactive are those of the source.
# System: UO-31 renal
# Experiment: NCI-60 one-dose screen, 48 h (100 = growth as untreated, 0 = no growth, -100 = all killed)
# Conditions: 10 µM unless noted
# Experimental: Growth inhibition of the UO-31 human tumor cell line is measured as a screen for anti-cancer activity. Cells are grown in 96 well plates and exposed to the test compound for 48 hours. Compounds are tested at a single concentration, which is 10^-5 M for most compounds. The reported endpoint is percent growth (GI% or GIPRCNT), where numbers from 0 - 100% represent growth inhibition, and numbers from -100% - 0 represent cell death. For example, a value of 40 represents 60% growth inhibition. A value of 0 means no net growth occurred over the course of the experiment. A value of -40 indicates 40% of cells at the beginning of the experiment died by the end of the experiment. A value of -100 means all cells are dead at the end of the experiment.
# NCI-60 Human Tumor Cell Lines Screen was performed using the standard one-dose NCI protocol, which is described in more detail at https://dtp.cancer.gov/discovery_development/nci-60/default.htm.
# Compounds with GIPRCNT values below 10 were considered active. Activity score was based on GIPRCNT using the following formula: […]
# Score is 0 for GIPRCNT values of 100 or above, 50 for GIPRCNT values of 0, and 100 for GIPRCNT values of -100.
row,Compound,growth
1,O=[N+]([O-])c1ccc(N=Nc2c(O)c(N=Nc3cc([N+](=O)[O-])cc([N+](=O)[O-])c3O)cc(N=Nc3cc(S(=O)(=O)O)cc4cc(S(=O)(=O)O)cc(O)c34)c2O)cc1,83.2%
2,CC(C)C[C@H](C(=O)O)N(C)C(=O)[C@@H]1CCCN1C(=O)[C@H](C)OC(=O)[C@H](CCC(N)=O)NC(=O)[C@@H]1CCC(=O)N1,88.3%
3,COc1ccc(Nc2cc(NC(=O)CNc3cc(OC)c(Cl)c(OC)c3Cl)ncn2)cc1,59.6%
4,COc1ccc([C@H]2[C@@H](F)C(=O)N2c2cc(OC)c(OC)c(OC)c2)cc1F,43.2%
5,CCCCCCCc1n(Cc2ccc3ccccc3c2)c2ccccc2[n+]1Cc1ccc2ccccc2c1,-88.1% (active)
6,O=C(/C(=C/c1ccc([N+](=O)[O-])cc1)SCc1ccccc1)c1ccc(Cl)cc1,59.5%
7,COc1ccc2[nH]c(=O)c(/C=C/C(=O)c3ccccc3OC)cc2c1,23.6%
8,C=C(C)[C@@H]1CC[C@]2(C(=O)OCCOCCOCC[P+](c3ccccc3)(c3ccccc3)c3ccccc3)CC[C@]3(C)[C@H](CC[C@@H]4[C@@]5(C)CC[C@H](OC(C)=O)C(C)(C)[C@@H]5CC[C@]43C)[C@@H]12,-95.1% (active)
9,C=C1C(=O)O[C@H]2[C@H]1CC/C(COC(=O)n1ccnc1)=C\CC[C@@]1(C)O[C@@H]21,73.3%
10,CCCCOc1nc2ccc(C)cc2cc1/C=C/C(=O)/C=C/c1ccc2c(c1)OCO2,75%
11,CC(C)(C)c1nn(-c2ccccc2)c2c1COCN2Cc1ccc(Cl)cc1,85.2%
12,c1ccc2nc(N3CCOCC3)c(N3CCCCC3)nc2c1,77.2%
13,NC(=O)c1ccc2nc3c(n2c1)C(=O)C(=O)c1ccccc1-3,-99.7% (active)
14,COc1cc(-c2cn(-c3ccc(Cl)c(Cl)c3)c(=O)[nH]2)cc(OC)c1OC,93.6%
15,[2H]c1cc2c(c([2H])c1F)/C(=C/c1[nH]c(C)c(C(=O)NCCN(CC)CC)c1C)C(=O)N2,12.3%
16,O=c1[nH]nc(-c2ccc(Br)cc2)c2sc(NC(=S)Nc3ccc(Cl)cc3)nc12,89.2%
17,O=C(CCCCCCCCC(=O)Nc1cccc(C2=NCCN2)c1)Nc1cccc(C2=NCCN2)c1,96.3%
18,COC(=O)c1ccc2c(c1)NC(=O)[C@@H]1CCCN21,88.1%
19,O=C(CCc1nnco1)c1nc2ccc([N+](=O)[O-])cc2[nH]1,74.9%
20,O=C(O)c1cc(N=Nc2ccc(-c3ccc(N=Nc4c(S(=O)(=O)O)cc5ccc(Nc6ccccc6)cc5c4O)cc3)cc2)ccc1O,81.3%

row,Compound,growth
1,CC(=O)c1ccc(NC(=O)CSc2nnc(-c3cc(-c4ccc(Cl)cc4)nc4ccccc34)o2)cc1,86.6%
2,O=C1C(Cl)=C(NCCCN(CCCNC2=C(Cl)C(=O)c3ccccc3C2=O)C2=C(Cl)C(=O)c3ccccc3C2=O)C(=O)c2ccccc21,58.1%
3,N#Cc1ccc(Oc2ccc3ccc(=O)oc3c2)cc1,99.1%
4,COc1ccc(-c2nnc(N3CCN(C(=O)CN4CCN(c5ccc(OC)cc5)CC4)CC3)nc2-c2ccc(OC)cc2)cc1,-64.4% (active)
5,Nc1ccc(C2=NN(C(=O)c3cc(-c4ccc(Cl)cc4)nc4ccccc34)C(c3ccccc3)C2)cc1 (stereo not given),49.5%
6,COc1ccc(-c2nnc(N3CCN(C(=O)CN4CCN(c5ccccc5)CC4)CC3)nc2-c2ccc(OC)cc2)cc1,26.9%
7,COc1cccc(NC(=O)Nc2ccc(Oc3ncnc4[nH]c(C)c(C)c34)cc2)c1,86.1%
8,COC(=O)/C=C1\SC(=Nc2ccc(C(F)(F)F)cc2)N(CCc2c[nH]c3ccccc23)C1=O,-100% (active)
9,O=S(=O)(O)c1ccc(N=NSc2ccc3ccccc3c2)cc1,71%
10,FC(F)(F)c1ccc2c(Nc3cccc(C4CC(c5ccccc5)=NN4c4ccc(Cl)cc4)c3)ccnc2c1 (stereo not given),35.9%
11,O=C1[C@@H](OS(=O)(=O)CC(F)(F)F)[C@H](c2ccc(F)cn2)N1c1cc2c3ccccc3ccc2c2ccccc12,62.1%
12,C=CCn1c(SCC(=O)Nc2ccc(C(=O)/C=C/c3cc(OC)c(OC)c(OC)c3)cc2)nnc1-c1ccc(Cl)cc1,26.5%
13,CCCCn1c(=O)c(/C=C/C(=O)/C=C/c2ccc(O)c(OC)c2)cc2ccc(Cl)cc21,6.03% (active)
14,CCOC(=O)c1c(C)nc2c(c1N)/C(=C/c1cccs1)C(=O)N2Cc1ccccc1,45.6%
15,CCn1cc(C(=O)O)c(=O)c2cc(F)c(N3CCN(CC(=O)Nc4ccc(/C(C)=N/OC)cc4)CC3)cc21,79.9%
16,N#Cc1c(-c2ccc(F)cc2)nc(N=Nc2c(O)[nH]c3ccccc23)nc1N1CCOCC1,60.4%
17,CCCCCOC(=O)c1ccccc1O,91.2%
18,C=C1C(=O)O[C@H]2[C@H]1CC/C(COC(=O)/C=C/c1cccnc1)=C\CC[C@@]1(C)O[C@@H]21,24.9%
19,COc1ccccc1Nc1nnc(-c2ccc(Cl)cc2)o1,69.5%
20,OCCNc1nc(NCCO)nc(Nc2ccc(C3=NN(c4cc(Cl)cc(Cl)c4)C(c4ccc(C(F)(F)F)cc4)C3)cc2)n1 (stereo not given),42.2%
